Most compounds without a hit are left out; they make up all but 9.4% or so of the library.
AMA1-RON2 inh: AMA1-RON2 (P. falciparum) interaction inhibition | AlphaScreen AMA1-biotinylated RON2 peptide binding | Potency, µM (doses to about 58.2 µM), most hits filed as inhibitors | hit rate 0.2% among 360,000; further: nearly all actives have a fitted effect of over 45% in size
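AMA1 (3D7) with his tag at 25 nM final met compounds first, then biotinylated RON2 peptide at 25 nM; detection used donor plus acceptor beads, 10 µg/mL apiece, read by AlphaScreen after 30 min at room temperature.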
Pf growth 48h: P. falciparum growth inhibition at 48 hours (one generation). P. falciparum luciferase growth in erythrocytes, 48 h. Potency, µM (doses to about 28.7 µM), most hits filed as inhibitors. hit rate 5.9% among 310,000
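Parasite viability was followed by luminescence of a genomically integrated firefly luciferase. Cultures held 0.1% parasitemia at 2% hematocrit (final), incubated under 5% CO2 at 37 C.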
Pf growth 96h: inhibits malaria parasite growth, 96 h. P. falciparum luciferase reporter growth, 96 h. Potency, µM (top dose mostly 28.7 µM), actives largely listed as inhibitors. hit rate 6.9% among 320,000
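P. falciparum expressing integrated firefly luciferase, in erythrocytes at 2% hematocrit, 0.05% parasitemia, incubated with compounds 96 h at 37 C, 5% CO2. Growth inhibition read as loss of luminescence; two-generation exposure targets delayed-death apicoplast inhibitors.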
SARS PLpro yeast: blocks SARS-CoV papain-like protease in a yeast assay; S. cerevisiae expressing SARS-CoV PLpro, growth rescue; Potency, µM (highest dose often 32.9 µM), actives largely listed as activators; hit rate 0.19% among 330,000; calls by dose curve; further: nearly all actives have a fitted effect of over 55% in size
Hits are given with their value; i = inactive; ? = inconclusive; nt = not tested or not shown; [ ] = another dose, or the depositor's remark. Unless noted, the call rests on the fitted dose curve; in most records, active means well fitted curve in the direction sought with a large enough effect; inconclusive means small, poorly fitted or top-dose-only effect, or another doubt; inactive means no such curve, though single readings can be large; an effect the other way counts as inactive or inconclusive.

SMILES	AMA1-RON2 inh	Pf growth 48h	Pf growth 96h	SARS PLpro yeast
NC(=O)[C@H]1CC2(CC(c3cccc(NC(=O)COc4ccc(Cl)cc4)c3)=NO2)CN1C(=O)Cc1ccc([N+](=O)[O-])cc1 (some centres undefined)	i	8.3µM	12µM	i
CC(C)(C)c1ccc(-c2noc(CCC(=O)Nc3cccnc3)n2)cc1	i	i	i	i
CS(=O)(=O)N(Cc1ccco1)Cc1ccccc1Cl	i	i	i	i
Cc1cc(C(C)(C)C)ccc1OCCCCN1CCCC1	?	?	i	i
Cn1c(N2CCN(c3ccccn3)CC2)nc2c1c(=O)n(Cc1ccccc1Cl)c(=O)n2C	i	nt	nt	nt
O=S(=O)(Nc1ccc2nc(C(F)(F)F)[nH]c2c1)c1ccccc1	i	12µM	i	i
CCOC(=O)N1CCN(C(=O)c2cc(-c3ccc(OCC)cc3)nc3ccccc23)CC1	i	i	3.7µM	?
O=C(NC(c1ccccc1)c1ccc2ccccc2n1)C1CCN(CCOc2ccc(Cl)cc2)CC1 (centres undefined)	i	nt	nt	nt
Nc1c(C(=O)CSc2nnc(N3CCOCC3)n2-c2cccc(F)c2)c(=O)[nH]c(=O)n1C1CC1	i[11.6 µM]	?	?	i
Cn1cncc1C#Cc1c(C=O)[nH]c2ccccc12	i	8.3µM	5.2µM	i
COc1ccc(-c2cnnc(N/N=C/c3ccc(-c4ccc([N+](=O)[O-])cc4)o3)n2)cc1	i	2.9µM	i	i
Cc1ccc(CN(Cc2cc3cc4c(cc3[nH]c2=O)OCCO4)Cc2nnnn2Cc2ccco2)cc1	i	nt	?	i
O=C(COC(=O)CCN1C(=O)C2CC=CCC2C1=O)Nc1ccc(Cl)cc1F (centres undefined)	i	i	i	i
COc1ccc2nc(/C=N/NC(=O)CCNC(=O)OC(C)(C)C)ccc2c1	i	?	i	i
O=C(CSCc1c(F)cccc1Cl)NCc1ccco1	i	?	i	i
O=C(Nc1ccc(S(=O)(=O)N2CCCCC2)cc1)C1CCCCC1	i	?	?	i
Cc1ccc(NC(=O)CN(C)CC(=O)N(CC(C)C)c2c(N)n(CC(C)C)c(=O)[nH]c2=O)c(C)c1	i	?	i	i
O=C1c2cccc3c(N4CCOCC4)c([N+](=O)[O-])cc(c23)C(=O)N1c1cccc2ccccc12	i	?	10µM	i
O=C(COc1ccc(Cl)cc1)NNC(=O)CSc1nncs1	i	i	i	i
COc1ccc(NCC(=O)N/N=C/c2c(C)nn(Cc3ccccc3)c2Cl)cc1	i	?	?	i
COc1ccc(CNC(=O)C2CCN(c3nnc(N4CCCC4=O)s3)CC2)cc1	i	i	?	i
O=C(OCn1nnc2ccccc2c1=O)c1cn(-c2ccccc2)nc1-c1cccnc1	i	i	i	i
Cc1ccc(-c2csc(N3CCN(c4cc5c(cc4Cl)nc(C)n5CCN4CCCCC4)CC3)n2)cc1	i	?	2.1µM	i
Cc1nc([N+](=O)[O-])cn1Cc1cccc2ccccc12	i	10.4µM	i	i
O=C(c1ccc(Cl)c(S(=O)(=O)N2CCOCC2)c1)N1CCN(c2ccccn2)CC1	i	12µM	12µM	i
SMILES	AMA1-RON2 inh	Pf growth 48h	Pf growth 96h	SARS PLpro yeast
CC(C)Nc1nc(NC(C)C)nc(N(C#N)CCOc2ccc(Cl)cc2Cl)n1	i	10µM	?	i
COc1ccc(Br)c(C(=O)OCC(=O)N2CCC(Cc3ccccc3)CC2)c1	i	13µM	i	i
CCOc1ccccc1N1CCN(C(=O)c2ccccc2SCC(=O)N2CCCC2)CC1	i	?	13.1µM	i
COC(=O)c1cccc(Nc2c3c(nc4ccccc24)CCC3)c1	i	11.7µM	i	i
CN(C)c1ccc(CNC(=O)C2(C)Cc3c(-c4ccccc4)ccnc3O2)cc1 (centres undefined)	28µM	nt	nt	nt
C(=C\c1nccc2c1[nH]c1ccccc12)/c1ccccc1	i	1.9µM	2.6µM	i
Cc1ccc(S(=O)(=O)NC(CC(N)=O)C(=O)O)cc1 (centres undefined)	i	i	?	i
CCOc1ccc(Nc2nc(NCC3CCCO3)c3ccccc3n2)cc1 (centres undefined)	i	1.2µM	i	i
O=C1CC(C(=O)Nc2ccccc2)N=C(N2CCCCC2)N1 (centres undefined)	i	i	nt	i
COc1ccc(C)cc1NC(=O)C(NCC(O)c1ccccc1)c1ccccc1 (centres undefined)	i	?	10.4µM	i
N#Cc1ccc2c(c1)NC(=O)C1CCCN21 (centres undefined)	i	?	i	i
COc1ccc(N2CCN(C(=O)Cn3nnc(-c4ccc(N(C)C)cc4)n3)CC2)cc1	i	i	i	i
CCCN1CCC(=O)N([C@H](CN=[N+]=[N-])Cc2ccccc2)CC1	i	i	?	i
O=C(CCCN1C(=O)/C(=C/c2ccc(F)cc2)SC1=S)NC1CCS(=O)(=O)C1 (centres undefined)	i	9.28µM	10.4µM	i
C(/C=C/c1ccco1)=N/N1CCN(c2ccccc2)CC1	?	i	i	i
CSCCC(NC(=O)c1ccccc1)C(=O)Nc1ccc(C)cc1 (centres undefined)	i	i	i	i
CC(=O)c1ccc(N2CCN(C(=O)[C@H](C)NC(=O)c3ccccc3Cl)CC2)cc1	i	i	?	i
Cc1ccc(NC(=O)Cn2nc(C(=O)Nc3ccc(C)cc3)ccc2=O)cc1	i	i	13µM	i
COCCn1c(=O)[nH]c(=O)c2c1nc(-c1ccc(-c3ccc(Cl)cc3[N+](=O)[O-])o1)n2Cc1ccccc1	i	4.7µM	4.1µM	i
COc1ccc(OC)c(CN2C(=O)c3ccccc3C2C(=O)NCC2CCCO2)c1 (centres undefined)	i	?	?	i
Cc1cccc(NC(=O)/C=C/c2ccc([N+](=O)[O-])s2)c1	i	?	2.62µM	i
Cc1ccc(S(=O)(=O)N2CCC(C(=O)NNC(=O)c3ccccc3)CC2)cc1	i	i	i	i
Cc1cc(C(=O)N2CCN(C(c3ccccc3)c3ccccc3)CC2)no1	i	9.28µM	?	i
CC(C)c1ccc(NC(=O)Cn2nnc(C(=O)NCc3ccco3)c2N)cc1	i	i	12µM	i
O=P(c1ccccc1)(c1ccccc1)C(O)c1ccccn1 (centres undefined)	i	i	i	i
SMILES	AMA1-RON2 inh	Pf growth 48h	Pf growth 96h	SARS PLpro yeast
CC(C)C[C@@]12C(=O)N(c3cccc(Br)c3)C(=O)N1[C@H](c1ccc(F)cc1)[C@@H]1C(=O)N(C3CCCCC3)C(=O)[C@@H]12	i	1.9µM	?	i
Cc1cccn2c(=O)c3c(nc12)N1CCC(Cc2ccccc2)CC1C1(C3)C(=O)N(C)C(=O)N(C)C1=O (centres undefined)	i	?	?	i
CCc1ccccc1NC(=O)c1cc(S(=O)(=O)N(C)C)ccc1N1CCCC1	i	?	?	i
CC(C)(C)n1nnnc1C(c1ccccc1)N1CCN(c2ccc(F)cc2)CC1 (centres undefined)	i	nt	nt	nt
CN(C)c1nc(N)nc(-c2nc3ccccc3s2)n1	i	i	nt	i
CCOc1ccc(C(=O)NCC(=O)NCCCSc2ccccc2)cc1OCC	i	i	15µM	i
Cc1cc(C)nc(/N=C(\N)Nc2ccc(SC(F)F)cc2)n1	i	12µM	13µM	i
CC12CCC(C(=O)N3CCN(C(c4ccccc4)c4ccccc4)CC3)(OC1=O)C2(C)C (centres undefined)	i	nt	1.65µM	i
O=C(Nc1cccc(-c2cn3ccccc3n2)c1)c1ccccc1	i	?	i	i
CC(C)CCn1c(=O)c(C(=O)NCc2ccc3c(c2)OCO3)c(O)c2ccccc21	i	5.9µM	?	i
Brc1ccc(CSc2nnc(-c3ccccn3)n2Cc2ccco2)cc1	i	?	3.7µM	i
